Test in all cases: PBM; 200 nM protein, PBS
Conditions in all cases: dsDNA, one strand shown

For assay [1], the target named is HOXB9 (Homo sapiens, UniProt P17482 171-250, T197M).
Assay [2] concerns the target HOXC9 (Homo sapiens, UniProt P31274 178-260, K195R).
For assay [3], the target named is HOXA7 (Homo sapiens, UniProt P31268 116-202).
Assay [4] deals with HOXC10 (Homo sapiens, UniProt Q9NYD6 254-340).
Assay [5] addresses HOXB6 (Homo sapiens, UniProt P17509 132-218, K202E).
The target in assay [6] is HOXB9 (Homo sapiens, UniProt P17482 171-250).
Sequence of HOXB9 (Homo sapiens, UniProt P17482 171-250) (P17482 171-250): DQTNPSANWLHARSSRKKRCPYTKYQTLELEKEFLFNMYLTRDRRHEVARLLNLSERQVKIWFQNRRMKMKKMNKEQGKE
Assay [7] has as its target HOXC9 (Homo sapiens, UniProt P31274 178-260).
Assay [8] addresses MSX2 (Homo sapiens, UniProt P35548 130-214, R199I).
Assay [9] has as its target HOXD13 (Homo sapiens, UniProt P35453 263-343, T313R).
The target of assay [10] is HOXC9 (Homo sapiens, UniProt P31274 178-260, R193K).
Sequence of HOXC9 (Homo sapiens, UniProt P31274 178-260, R193K) (P31274 178-260 R193K): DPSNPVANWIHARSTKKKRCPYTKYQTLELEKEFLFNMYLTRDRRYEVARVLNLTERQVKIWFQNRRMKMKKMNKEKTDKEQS
Assay [11] deals with HOXC10 (Homo sapiens, UniProt Q9NYD6 254-340, K271E).
Sequence of HOXC10 (Homo sapiens, UniProt Q9NYD6 254-340, K271E) (Q9NYD6 254-340 K271E): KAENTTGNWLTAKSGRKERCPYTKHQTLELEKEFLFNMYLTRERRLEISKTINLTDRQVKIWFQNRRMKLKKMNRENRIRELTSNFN
The target of assay [12] is MSX2 (Homo sapiens, UniProt P35548 130-214).
Sequence of MSX2 (Homo sapiens, UniProt P35548 130-214) (P35548 130-214): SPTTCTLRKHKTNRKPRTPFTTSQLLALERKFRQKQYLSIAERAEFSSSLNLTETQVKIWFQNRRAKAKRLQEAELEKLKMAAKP
Assay [13] addresses HOXB9 (Homo sapiens, UniProt P17482 171-250, R186Q).
Assay [14] deals with HOXC9 (Homo sapiens, UniProt P31274 178-260, R222W).
Sequence of HOXC9 (Homo sapiens, UniProt P31274 178-260, R222W) (P31274 178-260 R222W): as the sequence (P31274 178-260 R193K) above, with K16R, R45W counted along it
The target in assay [15] is MSX2 (Homo sapiens, UniProt P35548 130-214, F161Y).
Sequence of MSX2 (Homo sapiens, UniProt P35548 130-214, F161Y) (P35548 130-214 F161Y): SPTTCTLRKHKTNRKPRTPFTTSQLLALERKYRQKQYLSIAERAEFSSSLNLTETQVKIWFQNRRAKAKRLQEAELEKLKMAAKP
For assay [16], the target named is HOXA7 (Homo sapiens, UniProt P31268 116-202, W177C).
Sequence of HOXA7 (Homo sapiens, UniProt P31268 116-202, W177C) (P31268 116-202 W177C): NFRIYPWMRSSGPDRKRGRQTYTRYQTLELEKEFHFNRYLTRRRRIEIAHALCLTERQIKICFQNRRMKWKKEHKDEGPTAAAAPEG
Assay [17] has as its target HOXB6 (Homo sapiens, UniProt P17509 132-218).
Assay [18] concerns the target T1, VENTX (Homo sapiens, UniProt O95231 78-163, R121Q).
T1 sequence: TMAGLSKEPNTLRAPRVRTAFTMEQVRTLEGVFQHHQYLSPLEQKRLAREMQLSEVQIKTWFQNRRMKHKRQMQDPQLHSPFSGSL

In assay [19] the target is T2, PAX4 (Homo sapiens, UniProt O43316 9-242, R200K).
T2 sequence: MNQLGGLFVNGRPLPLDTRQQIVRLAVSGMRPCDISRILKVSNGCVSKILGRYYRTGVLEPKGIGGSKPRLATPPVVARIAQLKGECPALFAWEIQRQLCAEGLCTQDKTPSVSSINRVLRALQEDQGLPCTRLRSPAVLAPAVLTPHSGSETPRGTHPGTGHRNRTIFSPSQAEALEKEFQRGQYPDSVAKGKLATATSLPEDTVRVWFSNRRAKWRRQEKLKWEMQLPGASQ

The target in assay [20] is T3, PAX4 (Homo sapiens, UniProt O43316 9-242).
T3 sequence: T2 sequence with K192R

Assay [21] concerns the target T4, PAX4 (Homo sapiens, UniProt O43316 9-242, R200Q).
T4 sequence: T2 sequence with K192Q

Assay [22] concerns the target T5, PAX4 (Homo sapiens, UniProt O43316 9-242, F177V).
T5 sequence: T2 sequence with F169V, K192R

Assay [23] has as its target T6, PAX4 (Homo sapiens, UniProt O43316 9-242, F177Y).
T6 sequence: T2 sequence with F169Y, K192R

For assay [24], the target named is T7, PAX4 (Homo sapiens, UniProt O43316 9-242, R227W).
T7 sequence: T2 sequence with K192R, R219W

Assay [25] deals with CRX (Homo sapiens, UniProt O43186 26-111, R41L).
Sequence of CRX (O43186 26-111 R41L): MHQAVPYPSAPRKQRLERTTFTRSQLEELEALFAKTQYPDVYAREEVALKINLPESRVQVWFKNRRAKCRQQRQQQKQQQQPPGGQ
For assay [26], the target named is ALX4 (Homo sapiens, UniProt Q9H161 200-286, Q225E).
Sequence of ALX4 (Q9H161 200-286 Q225E): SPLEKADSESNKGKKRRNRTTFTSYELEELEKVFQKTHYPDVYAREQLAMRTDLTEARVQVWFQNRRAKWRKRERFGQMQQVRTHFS
The target in assay [27] is HOXD13 (Homo sapiens, UniProt P35453 263-343).
Sequence of HOXD13 (Homo sapiens, UniProt P35453 263-343) (P35453 263-343): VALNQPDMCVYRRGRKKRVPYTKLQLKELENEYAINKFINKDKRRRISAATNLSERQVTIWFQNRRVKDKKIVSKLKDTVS
The target of assay [28] is HOXD13 (Homo sapiens, UniProt P35453 263-343, T313A).
Sequence of HOXD13 (Homo sapiens, UniProt P35453 263-343, T313A) (P35453 263-343 T313A): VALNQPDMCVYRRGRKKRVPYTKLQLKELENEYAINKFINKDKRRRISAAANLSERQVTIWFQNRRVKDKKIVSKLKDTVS

Positions count from the first letter of the chain named.

Data on 3 sequences can be found in PMC11006913.

Sequence of HOXC9 (Homo sapiens, UniProt P31274 178-260, K195R) (P31274 178-260 K195R): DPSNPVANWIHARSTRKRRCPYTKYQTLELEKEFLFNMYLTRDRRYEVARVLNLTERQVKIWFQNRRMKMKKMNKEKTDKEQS
Sequence of HOXD13 (Homo sapiens, UniProt P35453 263-343, T313R) (P35453 263-343 T313R): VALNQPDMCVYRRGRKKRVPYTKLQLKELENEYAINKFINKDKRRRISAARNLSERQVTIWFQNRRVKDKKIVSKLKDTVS
Sequence of HOXC10 (Homo sapiens, UniProt Q9NYD6 254-340) (Q9NYD6 254-340): as the sequence (Q9NYD6 254-340 K271E) above, with E18K counted along it
Sequence of HOXB9 (Homo sapiens, UniProt P17482 171-250, R186Q) (P17482 171-250 R186Q): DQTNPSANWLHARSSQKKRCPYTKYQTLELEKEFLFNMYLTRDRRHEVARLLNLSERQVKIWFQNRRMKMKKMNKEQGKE
Sequence of HOXC9 (Homo sapiens, UniProt P31274 178-260) (P31274 178-260): as the sequence (P31274 178-260 R193K) above, with K16R counted along it
Sequence of HOXB6 (Homo sapiens, UniProt P17509 132-218, K202E) (P17509 132-218 K202E): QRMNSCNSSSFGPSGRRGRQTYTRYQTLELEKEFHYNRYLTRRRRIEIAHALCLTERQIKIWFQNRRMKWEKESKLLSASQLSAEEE
Sequence of HOXB6 (Homo sapiens, UniProt P17509 132-218) (P17509 132-218): as the sequence (P17509 132-218 K202E) above, with E71K counted along it
Sequence of HOXA7 (Homo sapiens, UniProt P31268 116-202) (P31268 116-202): as the sequence (P31268 116-202 W177C) above, with C62W counted along it
Sequence of HOXB9 (Homo sapiens, UniProt P17482 171-250, T197M) (P17482 171-250 T197M): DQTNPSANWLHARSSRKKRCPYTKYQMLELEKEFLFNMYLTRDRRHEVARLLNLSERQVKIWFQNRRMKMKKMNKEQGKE
Sequence of MSX2 (Homo sapiens, UniProt P35548 130-214, R199I) (P35548 130-214 R199I): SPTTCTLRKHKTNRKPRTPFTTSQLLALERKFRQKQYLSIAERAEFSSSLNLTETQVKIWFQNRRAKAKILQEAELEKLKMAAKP

Consider ATTTAATG, for which the binding signal in [1] was 10.2 upbm affinity estimate (log intensity, higher = more binding, comparable within an allelic series); in [2] it was 13.1 upbm affinity estimate (log intensity, higher = more binding, comparable within an allelic series); in assay [3], 11.3 upbm affinity estimate (log intensity, higher = more binding, comparable within an allelic series); in assay [4] it was 12.4 upbm affinity estimate (log intensity, higher = more binding, comparable within an allelic series); in [5], 10.1 upbm affinity estimate (log intensity, higher = more binding, comparable within an allelic series); in [6], 12.3 upbm affinity estimate (log intensity, higher = more binding, comparable within an allelic series). The binding signal in assay [7] is 13 upbm affinity estimate (log intensity, higher = more binding, comparable within an allelic series); in assay [8], 11.4 upbm affinity estimate (log intensity, higher = more binding, comparable within an allelic series); in assay [9] it was 10.7 upbm affinity estimate (log intensity, higher = more binding, comparable within an allelic series); in [10], 13 upbm affinity estimate (log intensity, higher = more binding, comparable within an allelic series); in assay [11] it was 12.2 upbm affinity estimate (log intensity, higher = more binding, comparable within an allelic series); in assay [12] it was 12.2 upbm affinity estimate (log intensity, higher = more binding, comparable within an allelic series). For the same sequence, the binding signal is 12.1 upbm affinity estimate (log intensity, higher = more binding, comparable within an allelic series) in assay [13]; 11.2 upbm affinity estimate (log intensity, higher = more binding, comparable within an allelic series) in assay [14]; 12 upbm affinity estimate (log intensity, higher = more binding, comparable within an allelic series) in assay [15]; 8.91 upbm affinity estimate (log intensity, higher = more binding, comparable within an allelic series) in assay [16]; 11.9 upbm affinity estimate (log intensity, higher = more binding, comparable within an allelic series) in [17].

As to TAATGCGA, the binding signal in assay [18] is 10.2 upbm affinity estimate (log intensity, higher = more binding, comparable within an allelic series); in [19], 11.7 upbm affinity estimate (log intensity, higher = more binding, comparable within an allelic series); in assay [20] it was 12.1 upbm affinity estimate (log intensity, higher = more binding, comparable within an allelic series); in [21] it was 11.4 upbm affinity estimate (log intensity, higher = more binding, comparable within an allelic series); in assay [22] it was 10.4 upbm affinity estimate (log intensity, higher = more binding, comparable within an allelic series); in [23], 10.9 upbm affinity estimate (log intensity, higher = more binding, comparable within an allelic series). Besides, the binding signal was 10.9 upbm affinity estimate (log intensity, higher = more binding, comparable within an allelic series) in assay [24] and 10.6 upbm affinity estimate (log intensity, higher = more binding, comparable within an allelic series) in [25].

In the case of GCAATAAA, the binding signal in [1] is 10 upbm affinity estimate (log intensity, higher = more binding, comparable within an allelic series); in assay [2], 13.2 upbm affinity estimate (log intensity, higher = more binding, comparable within an allelic series); in assay [3], 11.2 upbm affinity estimate (log intensity, higher = more binding, comparable within an allelic series); in assay [4] it was 12.8 upbm affinity estimate (log intensity, higher = more binding, comparable within an allelic series); in assay [5], 9.94 upbm affinity estimate (log intensity, higher = more binding, comparable within an allelic series); in assay [26], 10.5 upbm affinity estimate (log intensity, higher = more binding, comparable within an allelic series). For the same sequence, the binding signal in assay [6] was 12.6 upbm affinity estimate (log intensity, higher = more binding, comparable within an allelic series); in [7] it was 13.3 upbm affinity estimate (log intensity, higher = more binding, comparable within an allelic series); in assay [9], 11 upbm affinity estimate (log intensity, higher = more binding, comparable within an allelic series); in assay [10], 13.1 upbm affinity estimate (log intensity, higher = more binding, comparable within an allelic series); in assay [27] it was 12.3 upbm affinity estimate (log intensity, higher = more binding, comparable within an allelic series); in [11], 12.3 upbm affinity estimate (log intensity, higher = more binding, comparable within an allelic series). Further, the binding signal was 12.1 upbm affinity estimate (log intensity, higher = more binding, comparable within an allelic series) in assay [28]; 12.3 upbm affinity estimate (log intensity, higher = more binding, comparable within an allelic series) in [13]; 11.4 upbm affinity estimate (log intensity, higher = more binding, comparable within an allelic series) in assay [14]; 8.8 upbm affinity estimate (log intensity, higher = more binding, comparable within an allelic series) in [16]; 11.7 upbm affinity estimate (log intensity, higher = more binding, comparable within an allelic series) in [17].
